The text below walks through data of PubChem BioAssay (NCI).

About 83,000 compounds went through this panel and 20% of them were active in at least one assay; those are over-represented in the sample as a whole.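 48-hour exposure, single concentration, 96-well plates; percent growth endpoint where 0 means no net growth. Active: below 10.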 Unmarked numbers belong to inactive results. Active and inactive are the calls of the source.

Some test systems named below: BT-549 breast; MDA-MB-435 melanoma; SW-620 colon; MCF7 breast; HCT-116 colon; HCC-2998 colon; KM12 colon.
Holding throughout (test): NCI-60 one-dose screen, 48 h (100 = growth as untreated, 0 = no growth, -100 = all killed)
Holding throughout (details): 10 µM

With `CC(=O)c1cc(Br)ccc1O`, the growth was 110% in the assay with BT-549 breast; 99.1% with MDA-MB-435 melanoma; 102% in the assay with SW-620 colon; 102% in the assay with MCF7 breast; 112% in the assay with HCT-116 colon; 101% in the assay on HCC-2998 colon. In addition, the growth with KM12 colon is 102%.

As for `N#Cc1c(C#N)c(SSc2c(C#N)c(C#N)c(N)n2-c2ccccc2)n(-c2ccccc2)c1N`, the growth is 109% with BT-549 breast; 114% in the assay with MDA-MB-435 melanoma; 98.7% in the assay with SW-620 colon; 104% in the assay with MCF7 breast; 104% in the assay with HCT-116 colon; 96.3% with HCC-2998 colon. Further, the growth in the assay on KM12 colon was 106%.

For `CCOC(=O)C(CSC(c1ccccc1)(c1ccccc1)c1ccccc1)NC(=O)C(CSC(c1ccccc1)(c1ccccc1)c1ccccc1)NC(c1ccccc1)(c1ccccc1)c1ccccc1` (stereo unspecified), the growth is 109% in the assay on BT-549 breast; 86.1% in the assay on MDA-MB-435 melanoma; 104% in the assay on SW-620 colon; 95% with MCF7 breast; 108% with HCT-116 colon; 113% in the assay with HCC-2998 colon. Besides, in the assay on KM12 colon, the growth is 111%.

As for `CCCCCCCCN(CCCCCCCC)CCCCCCCCCN1CCCc2cc(OC)ccc21`, the growth is 94.9% in the assay with BT-549 breast; 104% in the assay on MDA-MB-435 melanoma; 99% in the assay with SW-620 colon; 96% with MCF7 breast; 75.7% in the assay with HCT-116 colon; 93.2% in the assay with HCC-2998 colon. In addition, the growth in the assay with KM12 colon is 104%.

As to `CN(CCc1ccccn1)c1ccccc1`, the growth is 104% in the assay with BT-549 breast; 120% in the assay on MDA-MB-435 melanoma; 111% in the assay with SW-620 colon; 95.9% in the assay with MCF7 breast; 101% with HCT-116 colon; 103% in the assay on HCC-2998 colon. In addition, the growth with KM12 colon is 104%.

For `CC(C)=NNc1ncnc2c1ncn2C1OC(CO)C(O)C1O` (stereo unspecified), the growth was 43% in the assay with BT-549 breast; 18% in the assay with MDA-MB-435 melanoma; 9.33% (active) with SW-620 colon; 12.2% in the assay with MCF7 breast; 1.45% (active) in the assay on HCT-116 colon; -10.2% (active) in the assay with HCC-2998 colon. Further, the growth with KM12 colon was 2.36% (active).

Regarding `COc1cc(-c2nn3c(/C=C4/C(=O)Nc5ccccc54)c(-c4ccc(C)cc4)nc3s2)cc(OC)c1OC`, the growth in the assay with BT-549 breast is 22.8%; in the assay with MDA-MB-435 melanoma it was 33.6%; with SW-620 colon, 54.8%; in the assay with MCF7 breast, 39.4%; in the assay with HCT-116 colon it was 24%; in the assay with HCC-2998 colon, 85.1%. For the same molecule, the growth in the assay with KM12 colon is 51%.

For `Cc1nc2c(c(=O)[nH]1)OCN(Cc1ccccc1)C2`, the growth was 102% in the assay with BT-549 breast; 112% in the assay on MDA-MB-435 melanoma; 102% in the assay on SW-620 colon; 102% in the assay with MCF7 breast; 100% in the assay with HCT-116 colon; 104% in the assay with HCC-2998 colon. For the same molecule, the growth with KM12 colon is 104%.

Regarding `CN(C)CCCn1c(=O)c2ccccc2c2cnc3[nH]ccc3c21`, the growth in the assay on BT-549 breast is 34.1%; in the assay on MDA-MB-435 melanoma it was 11.9%; in the assay on SW-620 colon, 5.02% (active); in the assay with MCF7 breast, 1.25% (active); in the assay on HCT-116 colon it was 2.85% (active); with HCC-2998 colon, 30.3%. The growth in the assay on KM12 colon was 9.58% (active).

As for `O=C(O)CN1C(=O)c2cccc3cccc(c23)C1=O`, the growth was 104% in the assay on BT-549 breast; 104% in the assay on MDA-MB-435 melanoma; 106% in the assay on SW-620 colon; 87.4% in the assay on MCF7 breast; 102% in the assay on HCT-116 colon; 103% with HCC-2998 colon. In addition, the growth in the assay on KM12 colon is 107%.

`CCOC(=O)c1ccoc1`: the growth with BT-549 breast was 98.4%; in the assay on MDA-MB-435 melanoma, 107%; with SW-620 colon it was 100%; in the assay with MCF7 breast, 95.1%; in the assay with HCT-116 colon, 97.1%; in the assay on HCC-2998 colon, 113%. In addition, in the assay with KM12 colon, the growth was 104%.

With `COc1ccc(-c2cc(/C=C3\C(=O)Nc4ccc(OC)cc43)[nH]n2)cc1`, the growth in the assay with BT-549 breast was 61.5%; in the assay with MDA-MB-435 melanoma, -25.1% (active); in the assay with SW-620 colon, 19.3%; with MCF7 breast it was 7.36% (active); in the assay with HCT-116 colon, 25.3%; with HCC-2998 colon, 52.8%. The growth in the assay on KM12 colon was 8.99% (active).

For `O=C1Nc2ccc(Cl)cc2/C1=C\c1c(-c2ccc(Cl)cc2)nc2sc(C3CC3)nn12`, the growth was 65.3% with BT-549 breast; 77% with MDA-MB-435 melanoma; 80.8% in the assay on SW-620 colon; 60.7% in the assay on MCF7 breast; 41.4% in the assay with HCT-116 colon; 83.7% with HCC-2998 colon. In addition, the growth in the assay on KM12 colon is 82.7%.

For `COc1ccc(Nc2ccnc(NCCNc3ccnc4cc(Cl)ccc34)n2)cc1`, the growth is 61% in the assay with BT-549 breast; -39.1% (active) in the assay on MDA-MB-435 melanoma; 36.4% in the assay with SW-620 colon; 14.3% with MCF7 breast; 3.11% (active) with HCT-116 colon; 41.1% with HCC-2998 colon. Besides, the growth in the assay with KM12 colon is 62.2%.

Regarding `O=C(CC(C(=O)c1ccccc1)N1CCOCC1)c1ccccc1` (stereo unspecified), the growth was 99.6% in the assay with BT-549 breast; 107% in the assay with MDA-MB-435 melanoma; 60.8% in the assay with SW-620 colon; 43.4% in the assay with MCF7 breast; 77.3% in the assay on HCT-116 colon; 104% with HCC-2998 colon. Besides, in the assay with KM12 colon, the growth was 105%.

For the molecule `O=C(Nc1cccc(Cl)c1)Nc1nccs1`, the growth with BT-549 breast was 90.1%; in the assay with MDA-MB-435 melanoma, 62%; with SW-620 colon it was 103%; in the assay with MCF7 breast, 57.8%; in the assay on HCT-116 colon it was 94%; in the assay on HCC-2998 colon it was 89.7%. Besides, the growth with KM12 colon is 81.2%.

On to `Cc1cc(N(CCCNc2ccnc3cc(Cl)ccc23)Cc2cccs2)nc(Cl)n1`, for which the growth with BT-549 breast is 33.7%; with MDA-MB-435 melanoma it was 48.9%; in the assay on SW-620 colon, 32.9%; in the assay with MCF7 breast it was 40.8%; in the assay on HCT-116 colon, 21.4%; in the assay with HCC-2998 colon it was 36.8%. The growth with KM12 colon was 39.1%.

For `CCN1Cc2c(/C=C/c3ccccc3)nc3ccc(OC)cc3c2N(c2cccc(Cl)c2)C1`, the growth with BT-549 breast is 95.2%; with MDA-MB-435 melanoma, 76.1%; in the assay with SW-620 colon, 67.4%; with MCF7 breast it was 78.5%; with HCT-116 colon it was 45.8%; with HCC-2998 colon, 86%. For the same molecule, the growth in the assay with KM12 colon was 94.2%.
